Test results: PubChem BioAssay AID1029 (Sanford-Burnham Center for Chemical Genomics, 2008)
The whole screen tested about 110,000 compounds, of which about 80 (0.07%) were called active. Shown is part of a subset that was picked to be rich in actives. A number with no mark means an inactive call.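 The calls were made as follows: active = inhibition above the mean of the plate negative controls plus 5 SD (cut at about 13% in these data); inactive = the rest.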

Test: inhibitors of macrophage phagocytosis, primary screen, imaging, J774A.1 cells, IgG beads (AID 1029);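 also: phagocytic index as fraction of beads internalized from green versus red external bead signal; plate controls were DMSO negative control for no effect and cytochalasin-D positive control for full effect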
Settings: J774A.1 macrophage IgG-bead phagocytosis, at 5 µM, stronger effect = higher value

Row | Structure (SMILES) | inhibition [%]
1 | CCOC(=O)C(O)(c1ccc(N)c(OC)c1)C(F)(F)F (centres undefined) | -1.1
2 | CCOC(=O)C(O)(c1ccc(NC(=O)c2ccco2)c(OC)c1)C(F)(F)F (centres undefined) | 2.8
3 | CN(C)C(=O)Oc1ccc(OCc2cccc[n+]2C)cc1 | -2.17
4 | O=c1[nH]c(=S)n(C2CC2)c(O)c1/C=N/N1CCOCC1 | -3.16
